Rows were chosen to be rich in hits. Some 3.1% of all compounds tested hit in one or more screens of this group.
TDP1 inh – qHTS Assay for Inhibitors of Tyrosyl-DNA Phosphodiesterase (TDP1) | recombinant TDP1, AlphaScreen DNA substrate cleavage | Potency, µM (top dose mostly 130 µM), for inactives: top-dose activity change, negative = inhibition, usual class: inhibitors | hit rate 0.28% among 350,000; further: on the % scale 0 is the no-effect control and ±100 the full control effect; nearly all actives have a fitted effect of over 40% in size
Target sequence (Q9NUW8 whole entry, looked up): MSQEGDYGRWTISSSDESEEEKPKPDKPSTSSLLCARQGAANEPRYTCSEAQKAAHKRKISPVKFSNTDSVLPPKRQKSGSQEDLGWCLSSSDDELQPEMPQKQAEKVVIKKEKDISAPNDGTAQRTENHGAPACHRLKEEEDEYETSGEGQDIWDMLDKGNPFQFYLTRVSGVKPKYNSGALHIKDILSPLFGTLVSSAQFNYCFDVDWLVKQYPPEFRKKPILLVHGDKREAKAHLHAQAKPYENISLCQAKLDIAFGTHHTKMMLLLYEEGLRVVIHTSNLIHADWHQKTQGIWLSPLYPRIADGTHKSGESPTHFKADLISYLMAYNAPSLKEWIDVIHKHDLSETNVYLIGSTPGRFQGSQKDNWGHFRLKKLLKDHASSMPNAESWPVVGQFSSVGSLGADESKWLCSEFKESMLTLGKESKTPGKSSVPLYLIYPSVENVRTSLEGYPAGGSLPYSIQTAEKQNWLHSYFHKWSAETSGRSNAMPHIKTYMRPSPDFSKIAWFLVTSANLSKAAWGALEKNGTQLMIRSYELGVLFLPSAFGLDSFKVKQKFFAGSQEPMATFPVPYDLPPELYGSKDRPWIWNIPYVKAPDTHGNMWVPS
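E. coli-derived human Tdp1, 1 nM final. Cpd preinc 15 min RT; substrate 15 nM final, 5 min RT; AS bead mix 10 ug/ml final, 10 min RT. Signal loss = tyrosine-FITC cleavage. No-enzyme wells = max signal.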
S-ASM inh – Inhibitors of Secretory Acid Sphingomyelinase (S-ASM): qHTS | placental ASM, HMU-PC fluorogenic substrate, 60 min | hit rate 0.006% among 340,000 | AID 504937, 2011 | Sphingomyelin phosphodiesterase (Homo sapiens), P17405 | Potency, µM (titrated, usually from 57.5 µM), for the others: at the highest dose activity change, negative = inhibition, hits mostly inhibitors
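Human placenta-derived ASM enzyme was preincubated with compound for 10 minutes at room temperature, then given fluorogenic substrate HMU-PC0 (9 uM final) for 60 minutes at 37 °C; a pH 10 stop preceded fluorescence reading at Ex 386/Em 447 nm.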
Tb PFK block – qHTS Assay to Find Inhibitors of T. brucei phosphofructokinase. ATP-dependent 6-phosphofructokinase (Trypanosoma brucei brucei), O15648. T. brucei PFK, ADP-Glo luminescence. Potency, µM (doses to about 57.5 µM), without a hit: top-dose activity, negative = inhibition, actives largely listed as inhibitors. hit rate 0.17% among 330,000. AID 485367, 2010;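 further: 0% = uninhibited 1x PFK enzyme wells and -100% = no-enzyme wells; nearly all actives have a fitted effect of over 60% in size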
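In TEA buffer at pH 8.0 with 5 mM MgCl2, enzyme (1.25 nM) converted F6P (0.5 mM) and ATP (0.1 mM) for 45 min at room temperature. ADP product was read by luciferase luminescence.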
PLK1 PBD block – qHTS for Inhibitors of PLK1-PDB (polo-like kinase 1 - polo-box domain): Primary Screen. Serine/threonine-protein kinase PLK1 (Homo sapiens), P53350. Plk1 PBD binding of FITC phosphopeptide, fluorescence polarization. Potency, µM, for the others: max response, negative = inhibition, most hits filed as inhibitors. hit rate 2.8% among 360,000; further: series mostly up to about 57 µM; on the % scale 0 is the no-effect control and ±100 the full control effect; nearly all actives have a fitted effect of over 65% in size
Pin1 inh – qHTS Assay to Find Inhibitors of Pin1 | Peptidyl-prolyl cis-trans isomerase NIMA-interacting 1 (Homo sapiens), Q13526 | Pin1 FP peptide displacement, HiFluor488, 10 min | Potency, µM (series often up to 115 µM), for the others: at the highest dose activity, negative = inhibition, most hits filed as inhibitors | hit rate 0.009% among 390,000; active means well fitted inhibition curve with a large enough effect in the polarisation, with a control signal flat, not every such curve was filed as active; inconclusive means small, poorly fitted or top-dose-only effect, or effect the other way, or a change in a side signal; inactive means no such curve, though single readings can be large or run the other way; the % refers to the polarisation; further: on the % scale 0 is the no-effect control and ±100 the full control effect
VDR inhibitor – Inhibitors of the vitamin D receptor (VDR): qHTS; VDR-SRC2-3 peptide fluorescence polarization, 2 h; Potency, µM, for inactives: max response, negative = inhibition, hits mostly inhibitors; hit rate 0.93% among 400,000; AID 504847, 2011; further: on the % scale 0 is the no-effect control and ±100 the full control effect
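Fluorescence polarization assay of small-molecule disruption of VDR binding to coregulator peptide SRC2-3. Compounds and controls pin-transferred, then read after 2 h incubation at ambient room temperature.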
* = called active by the depositor; i = inactive; ? = inconclusive; . = not tested or not shown; ! = not active in a repeat; [ ] = another dose, or the depositor's remark. Unless noted, the call rests on the fitted dose curve; in most records, active means well fitted curve in the direction sought with a large enough effect; inconclusive means small, poorly fitted or top-dose-only effect, or another doubt; inactive means no such curve, though single readings can be large; an effect the other way counts as inactive or inconclusive. Potency means the concentration at half of the fitted maximal effect.

SMILES	TDP1 inh	S-ASM inh	Tb PFK block	PLK1 PBD block	Pin1 inh	VDR inhibitor
O=C(NNC(=O)c1sccc1-n1cccc1)c1ccccc1	0%	1%	-6%	24µM*	-5%	-21%
COc1cc(-c2ccc(Nc3ccccc3C(=O)O)c(OC)c2)ccc1Nc1ccccc1C(=O)O	.	-18%	-16%	17µM*	?	?
COC(=O)CCC(=O)OC1(C)C(=O)C=C2C=C(C3CC3)N(c3ccc(OC)cc3)C=C2C1=O (stereo unspecified)	4%[12.3 µM]	.	.	.	.	.
CCC(=O)Nc1ccc(C2=Nn3c(nnc3C(C)C)SC2)cc1	.	4%	1%	24µM*	5%	-29%
Cn1c(COc2ccccc2)nnc1SCC(=O)Nc1ccc2c(c1)OCO2	-3%	-1%	1%	-4%	-4%	0%
Oc1c(CN2CCc3ccccc3C2)cc(Cl)c2cccnc12	11%	32%	-5%	30µM*	-13%	-29%
CCc1cc(=O)oc2cc(C)cc(OCC(C)=O)c12	2%	8%	3%	-8%	-3%	-14%
COc1ccc(Nc2cnn(-c3nc4ccccc4s3)c(=O)c2Cl)cc1	-9%	-8%	5%	12µM*	16%	?
CN(C(=S)NC(=O)c1ccc(Cl)cc1)C1CCCCC1	-6%[56.1 µM]	-1%	?	21µM*	?	-29%
Cc1ccccc1C(=O)Nc1ccc2nc3n(c(=O)c2c1)CCCC3	.	-2%	-3%	-3%	-6%	10%
O=C1c2cc([N+](=O)[O-])cc3cc([N+](=O)[O-])cc(c23)C(=O)N1c1ccccn1	-9%	4%	-2%	?	-7%	-12%
O=C(NCc1ccccc1)c1cc2ccc(O)cc2oc1=O	3%	i	-9%	19µM*	-1%	?
CC1(OC(=O)C2CCCC2)C(=O)C=C2C=C(c3ccsc3)N(c3cccc(C#N)c3)C=C2C1=O (stereo unspecified)	11%[21 µM]	.	.	.	.	.
CCOCCCNC(=O)c1ccc(NC(=O)N2CCCCc3ccccc32)cc1	3%	.	.	.	1%	0%
CC(=O)O[C@@H]1CC[C@@]2(C)[C@H](C1)[C@H](OC(C)=O)C[C@@H]1[C@@H]2C[C@H]2[C@@H]3CN4C[C@H](C)CC[C@H]4[C@H](C)[C@H]3CC[C@@]12O	5%	.	.	.	.	11%
Cc1cc2c(s1)c1cnn(Cc3c(Cl)cccc3Br)c(=O)c1n2C	.	.	.	.	-1%	.
CCN(C(=O)CN1C(=O)COc2ccc(S(=O)(=O)N3CCOCC3)cc21)c1cccc(C)c1	8%	.	.	.	-8%	9%
CN(C)C(=O)CSc1cccc2cccnc12	9%	16%	6%	12µM*	1%	-23%
COc1ccc(OCCC(=O)OCC(=O)NCc2ccco2)cc1	.	-7%	?	24µM*	?	-28%
CC(=O)N[C@H]1CSSC[C@@H](C(=O)N2CCC[C@H]2C(=O)N2CCC[C@H]2C(=O)N[C@@H](CCCCN)C(=O)N[C@@H](CC(=O)O)C(N)=O)NC(=O)CNC(=O)[C@H](Cc2c[nH]c3ccccc23)NC(=O)[C@H](CCCNC(=N)N)NC(=O)[C@@H](Cc2ccc(Cl)c(Cl)c2)NC(=O)[C@H](Cc2cnc[nH]2)NC(=O)[C@H](CCC(=O)O)NC1=O	14%	.	.	.	.	-7%
COc1ccc(Cl)cc1NC(=O)CSc1cn(CC(=O)N2CCCCCC2)c2ccccc12	5%	.	.	.	?	6%
COc1ccccc1NC(=O)CSc1oc(-c2ccccc2)nc1S(=O)(=O)c1ccccc1	3%	.	.	.	52%	9%
COc1cccc(-n2nc(C#N)c(Cl)cc2=O)c1	9%	-1%	-6%	?	-7%	32µM*
COc1cc(/C=C2\CCC/C(=C\c3ccc(O)c(OC)c3)C2=O)ccc1O	10%	-27%	-4%	-10%	45%	25µM*!
NC(=O)c1cc2ccc(O)cc2oc1=Nc1ccccc1	5%	i	-3%	15µM*	-13%	-4%
CCOC(=O)c1c(NC(=O)/C=C/c2ccc(C)o2)sc(C)c1C	5%	20%	-2%	27µM*	4%	-20%
COc1ccc(-c2nnc3n2N=C(c2ccc(OC)c(OC)c2)CS3)c(OC)c1	12%	.	.	.	0%	.
